Measured values from PubChem BioAssay (EPA / NIEHS).
Where “and” joins values, the source holds several entries; their conditions need not be identical. Equal entries are not always repeated. Calls of active or inactive are those of the source. How the source made its calls: active means hit-call score of the fitted dose curve at least 0.9, where 1 is the maximum; inactive means score below 0.9.

Experiments:
[1] = read-out: Epidermal growth factor receptor (EGFR), EGFR (gene 1956); test: BSK_hDFCGF_EGFR: BioMAP Diversity Plus: hDFCGF Assay for Epidermal growth factor receptor (EGFR) Biomarker Activity (AID 2283057); settings: primary human foreskin fibroblasts; actives raise or lower the signal
Method in brief: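 Cell-based multiplexed assay in primary human foreskin fibroblasts. EGFR is read by ELISA 24 h after treatment and compared with DMSO controls.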

[2] = read-out: Interleukin-8 (IL8), CXCL8 (gene 3576); test: BSK_hDFCGF_IL8: BioMAP Diversity Plus: hDFCGF Assay for Interleukin-8 (IL8) Biomarker Activity (AID 2283058); settings: primary human foreskin fibroblasts; actives raise or lower the signal
Method in brief: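 IL-8 levels read by ELISA at 24 hours after dosing human skin fibroblast cultures. Parallel SRB staining assessed overt cytotoxicity, and gain or loss of signal was fitted against DMSO control.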

[3] = BSK_hDFCGF_Proliferation: Cell Proliferation Assessment in the BioMAP Diversity Plus: hDFCGF Assay (AID 2283059); settings: primary human foreskin fibroblasts;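 further: curves fitted for both rise and fall of signal versus DMSO baseline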
Method in brief: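 This proliferation readout used SRB total-protein staining of human foreskin fibroblasts […], normalized to DMSO with bidirectional curve fitting.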

[4] = BSK_hDFCGF_SRB: Viability Assessment in the BioMAP Diversity Plus: hDFCGF Assay (AID 2283061); settings: primary human foreskin fibroblasts;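 further: cells exposed to compound for 24 h before the read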
Method in brief: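 Viability was read as total protein: after 10% TCA fixation, wells were stained with 0.1% sulforhodamine B and read at 560 nm. Primary human foreskin fibroblasts were dosed for 24 h, with bidirectional fitting versus DMSO.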

[5] = read-out: TIMP metallopeptidase inhibitor 1 (TIMP1), TIMP1 (gene 7076); test: BSK_hDFCGF_TIMP1: BioMAP Diversity Plus: hDFCGF Assay for TIMP metallopeptidase inhibitor 1 (TIMP1) Biomarker Activity (AID 2283062); settings: primary human foreskin fibroblasts; actives raise or lower the signal
Method in brief: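 TIMP-1 measured by ELISA 24 h after chemical dosing of primary human skin fibroblasts, with gain or loss fitted relative to DMSO. Parallel SRB staining (560 nm) monitored overt cytotoxicity.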

[6] = read-out: Monokine induced gamma interferon (MIG), CXCL9 (gene 4283); test: BSK_hDFCGF_MIG: BioMAP Diversity Plus: hDFCGF Assay for Monokine induced gamma interferon (MIG) Biomarker Activity (AID 2283063); settings: primary human foreskin fibroblasts; actives raise or lower the signal
Method in brief: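 Human primary foreskin fibroblasts in the hDFCGF system, exposed to test chemical for 24 h; MIG measured by ELISA. Bidirectional curve fitting against DMSO negative control as activity baseline.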

[7] = read-out: Matrix Metallopeptidase 1 (MMP1), MMP1 (gene 4312); test: BSK_hDFCGF_MMP1: BioMAP Diversity Plus: hDFCGF Assay for Matrix Metallopeptidase 1 (MMP1) Biomarker Activity (AID 2283064); settings: primary human foreskin fibroblasts; actives raise or lower the signal
Method in brief: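 Human foreskin fibroblasts exposed to chemical for 24 h; MMP1 detected by ELISA, with DMSO as baseline for bidirectional fitting.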

[8] = read-out: Vascular cell adhesion molecule 1 (VCAM1), VCAM1 (gene 7412); test: BSK_hDFCGF_VCAM1: BioMAP Diversity Plus: hDFCGF Assay for Vascular cell adhesion molecule 1 (VCAM1) Biomarker Activity (AID 2283065); settings: primary human foreskin fibroblasts; actives raise or lower the signal;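 on AC50: VCAM-1 protein level quantified by ELISA after 24 h chemical exposure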
Method in brief: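 ELISA readout of VCAM-1 on human dermal fibroblast primary cultures, 24 h after chemical exposure. Gain or loss of signal fitted in both directions against DMSO baseline.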

[9] = read-out: Plasminogen activator inhibitor-1 (PAI1), SERPINE1 (gene 5054); test: BSK_hDFCGF_PAI1: BioMAP Diversity Plus: hDFCGF Assay for Plasminogen activator inhibitor-1 (PAI1) Biomarker Activity (AID 2283066); settings: primary human foreskin fibroblasts; actives raise or lower the signal
Method in brief: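 Human skin fibroblast cultures receive chemical for 24 h before PAI-1 is measured by ELISA; signal changes are fitted bidirectionally against DMSO-treated wells.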

[10] = read-out: Interferon-gamma inducible Protein 10 (IP10), CXCL10 (gene 3627); test: BSK_KF3CT_IP10: BioMAP Diversity Plus: KF3CT Assay for Interferon-gamma inducible Protein 10 (IP10) Biomarker Activity (AID 2283068); settings: primary human keratinocytes with fibroblasts; actives raise or lower the signal
Method in brief: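 Signal is secreted/surface IP-10 by ELISA in a human primary skin co-culture of keratinocytes and foreskin fibroblasts, taken 24 h post-dosing; DMSO served as negative control.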

[11] = BSK_KF3CT_SRB: Viability Assessment in the BioMAP Diversity Plus: KF3CT Assay (AID 2283069); settings: primary human keratinocytes with fibroblasts;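 further: read 24 h after compound addition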
Method in brief: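 Overt cytotoxicity is assessed as total protein by sulforhodamine B staining in parallel human skin co-cultures at 24 h after dosing. DMSO serves as negative control and baseline.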

[12] = read-out: Interleukin-1 alpha (IL1a), IL1A (gene 3552); test: BSK_KF3CT_IL1a: BioMAP Diversity Plus: KF3CT Assay for Interleukin-1 alpha (IL1a) Biomarker Activity (AID 2283070); settings: primary human keratinocytes with fibroblasts; actives raise or lower the signal
Method in brief: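 Readout is IL-1a level by ELISA, compared bidirectionally with DMSO as baseline. Cells: human keratinocytes co-cultured with foreskin fibroblasts, harvested 24 h post-dose.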

[13] = read-out: Matrix Metallopeptidase 9 (MMP9), MMP9 (gene 4318); test: BSK_KF3CT_MMP9: BioMAP Diversity Plus: KF3CT Assay for Matrix Metallopeptidase 9 (MMP9) Biomarker Activity (AID 2283074); settings: primary human keratinocytes with fibroblasts; actives raise or lower the signal;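 on AC50: MMP9 protein level quantified by ELISA in the co-culture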
Method in brief: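 Values come from bidirectional fitting relative to DMSO of MMP-9 levels, which were measured by ELISA. Measurements were taken 24 h after chemical dosing of a keratinocyte and foreskin fibroblast co-culture.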

[14] = read-out: urokinase plasminogen activator (uPA), PLAU (gene 5328); test: BSK_KF3CT_uPA: BioMAP Diversity Plus: KF3CT Assay for urokinase plasminogen activator (uPA) Biomarker Activity (AID 2283075); settings: primary human keratinocytes with fibroblasts; actives raise or lower the signal
Method in brief: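 Values derive from bidirectional fitting against DMSO controls. Keratinocyte/foreskin fibroblast co-cultures received chemical; 24 h later uPA was detected by ELISA, with SRB total-protein staining in parallel wells for overt cytotoxicity.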

CD40, CD40 (gene 958) = test: BSK_LPS_CD40: BioMAP Diversity Plus: LPS Assay for CD40 Biomarker Activity (AID 2283076); settings: primary human HUVEC with PBMC; actives raise or lower the signal
Method in brief: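 In the LPS system of human endothelial cells with peripheral blood mononuclear cells, CD40 levels were read by ELISA 24 h post-treatment. Signal changes in either direction were fitted against the DMSO baseline, with parallel SRB protein staining.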

[15] = BSK_LPS_SRB: Viability Assessment in the BioMAP Diversity Plus: LPS Assay (AID 2283079); settings: primary human HUVEC with PBMC;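 further: total protein by sulforhodamine B absorbance as a cytotoxicity measure; measured one day after compound addition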
Method in brief: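 SRB viability endpoint: cells fixed with 10% TCA, stained with 0.1% SRB, read at 560 nm, 24 h post-dose. HUVEC/PBMC co-culture; signal change in either direction scored relative to DMSO.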

[16] = read-out: Tumor necrosis factor (Homo sapiens) (UniProt P01375); test: BSK_LPS_TNFa: BioMAP Diversity Plus: LPS Assay for Tumour Necrosis Factor alpha (TNFa) Biomarker Activity (AID 2283085); settings: primary human HUVEC with PBMC; actives raise or lower the signal;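 on AC50: TNFa protein level quantified by ELISA in the co-culture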
Method in brief: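 ELISA-based TNFa endpoint in a human endothelial–PBMC co-culture sampled 24 h post-exposure. Curves were fitted in both directions using DMSO as baseline of activity.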

[17] = read-out: Vascular cell adhesion molecule 1 (VCAM1), VCAM1 (gene 7412); test: BSK_LPS_VCAM1: BioMAP Diversity Plus: LPS Assay for Vascular cell adhesion molecule 1 (VCAM1) Biomarker Activity (AID 2283086); settings: primary human HUVEC with PBMC; actives raise or lower the signal
Method in brief: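 Measured by ELISA: VCAM-1 in LPS-activated HUVEC/PBMC co-cultures 24 h after treatment. Values reflect bidirectional fitting with DMSO as baseline.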

[18] = read-out: Monokine induced gamma interferon (MIG), CXCL9 (gene 4283); test: BSK_SAg_MIG: BioMAP Diversity Plus: SAg Assay for Monokine induced gamma interferon (MIG) Biomarker Activity (AID 2283092); settings: primary human HUVEC with PBMC; actives raise or lower the signal
Method in brief: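 Values reflect bidirectional fitting of ELISA-measured MIG against DMSO vehicle, taken 24 h after dosing of a co-culture of human umbilical vein endothelial cells and peripheral blood mononuclear cells.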

[19] = BSK_SAg_PBMCCytotoxicity: PBMC Cytotoxicity Assessment in the BioMAP Diversity Plus: SAg Assay (AID 2283093); settings: primary human HUVEC with PBMC;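 further: PBMC viability measured as Alamar Blue reduction fluorescence at 546/580 nm; fitted both ways against DMSO so a hit may be loss or gain of signal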;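 on AC50: PBMC superantigen activated with SEB plus TSST-1 one hour after compound addition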
Method in brief: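 Alamar Blue reduction (6 h, 546/580 nm) reports PBMC cytotoxicity after 90 h superantigen activation (SEB, TSST-1; 20 ng/mL final each) with 1 h compound pre-treatment. Gain or loss of signal fitted versus DMSO.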

Sequence of Tumor necrosis factor (Homo sapiens) (P01375 whole entry, looked up): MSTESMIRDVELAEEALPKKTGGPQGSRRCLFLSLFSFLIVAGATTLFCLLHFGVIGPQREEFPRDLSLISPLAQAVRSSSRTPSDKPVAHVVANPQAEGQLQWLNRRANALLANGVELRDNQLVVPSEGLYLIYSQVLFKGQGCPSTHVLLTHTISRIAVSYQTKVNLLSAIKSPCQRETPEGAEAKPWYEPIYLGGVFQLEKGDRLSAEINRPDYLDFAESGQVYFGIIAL

Oc1ccc(C2(c3ccc(O)cc3)c3ccccc3-c3ccccc32)cc1
outcome [1]: inactive | AC50 [2]: 6.24 µM (active) and 5.65 µM (active) | AC50 [3]: 1.12 µM (active) and 927 nM (active) | outcome [4]: inactive | AC50 [5]: 1.47 µM (active) and 1.56 µM (active) | AC50 [6]: 3.38 µM (active) and 2.61 µM (active) | AC50 [7]: 3.97 µM (active) and 2.03 µM (active) | AC50 [8]: 1.61 µM (active) and 1.41 µM (active) | AC50 [9]: 728 nM (active) and 803 nM (active) | AC50 [10]: 6.03 µM (active) and 7.32 µM (active) | AC50 [11]: 5.12 µM (active) and 5.08 µM (active) | AC50 [12]: 8.68 µM (active) and 6.35 µM (active) | AC50 [13]: 5.39 µM (active) and 5.41 µM (active) | AC50 [14]: 8.33 µM (active) and 9.87 µM (active) | AC50 (CD40, CD40 (gene 958)): 12.1 µM (active) and 10.1 µM (active) | AC50 [15]: 13.7 µM (active) and 14.4 µM (active) | AC50 [16]: 30.9 µM (active) and 36.3 µM (active) | AC50 [17]: 15.9 µM (active) and 22 µM (active) | AC50 [18]: 12.4 µM (active) and 11.5 µM (active) | AC50 [19]: 12.1 µM (active) and 12.3 µM (active)

N#CCCCCC#N
outcome [1]: inactive | outcome [2]: inactive | outcome [3]: inactive | outcome [4]: inactive | outcome [5]: inactive | outcome [6]: inactive | outcome [7]: inactive | outcome [8]: inactive | outcome [9]: inactive | outcome [10]: inactive | outcome [11]: inactive | outcome [12]: inactive | outcome [13]: inactive | outcome [14]: inactive | outcome (CD40, CD40 (gene 958)): inactive | outcome [15]: inactive | outcome [16]: inactive | outcome [17]: inactive | outcome [18]: inactive | outcome [19]: inactive

CC(C)COP(=O)(OCC(C)C)OCC(C)C
outcome [1]: inactive | outcome [2]: inactive | outcome [3]: inactive | outcome [4]: inactive | outcome [5]: inactive | outcome [6]: inactive | outcome [7]: inactive | outcome [8]: inactive | outcome [9]: inactive | outcome [10]: inactive | outcome [11]: inactive | outcome [12]: inactive | outcome [13]: inactive | outcome [14]: inactive | outcome (CD40, CD40 (gene 958)): inactive | outcome [15]: inactive | outcome [16]: inactive | outcome [17]: inactive | outcome [18]: inactive | outcome [19]: inactive

CCCCCCCCCCCC#N
outcome [1]: inactive | outcome [2]: inactive | AC50 [3]: 10.1 µM (active) | AC50 [4]: 29.1 µM (active) | AC50 [5]: 33 µM (active) | AC50 [6]: 29.7 µM (active) | AC50 [7]: 37.7 µM (active) | AC50 [8]: 20.6 µM (active) | AC50 [9]: 31.8 µM (active) | outcome [10]: inactive | outcome [11]: inactive | outcome [12]: inactive | outcome [13]: inactive | outcome [14]: inactive | AC50 (CD40, CD40 (gene 958)): 30.8 µM (active) | outcome [15]: inactive | AC50 [16]: 36.4 µM (active) | AC50 [17]: 33.6 µM (active) | outcome [18]: inactive | AC50 [19]: 32 µM (active)

CC1(C)[C@H](C(=O)O[C@H](C#N)c2cccc(Oc3ccccc3)c2)[C@@H]1C=C(Br)Br
outcome [1]: inactive | outcome [2]: inactive | outcome [3]: inactive | outcome [4]: inactive | outcome [5]: inactive | outcome [6]: inactive | outcome [7]: inactive | outcome [8]: inactive | outcome [9]: inactive | outcome [10]: inactive | outcome [11]: inactive | outcome [12]: inactive | outcome [13]: inactive | outcome [14]: inactive | outcome (CD40, CD40 (gene 958)): inactive | outcome [15]: inactive | outcome [16]: inactive | outcome [17]: inactive | outcome [18]: inactive | outcome [19]: inactive

CNC(=O)Oc1cc(C)c(SC)c(C)c1
outcome [1]: inactive | outcome [2]: inactive | outcome [3]: inactive | outcome [4]: inactive | outcome [5]: inactive | outcome [6]: inactive | outcome [7]: inactive | outcome [8]: inactive | outcome [9]: inactive | outcome [10]: inactive | outcome [11]: inactive | outcome [12]: inactive | outcome [13]: inactive | outcome [14]: inactive | AC50 (CD40, CD40 (gene 958)): 20 µM (active) | outcome [15]: inactive | outcome [16]: inactive | AC50 [17]: 20 µM (active) | outcome [18]: inactive | outcome [19]: inactive

O=P1(NCCCl)OCCCN1CCCl (stereo not given)
outcome [1]: inactive | outcome [2]: inactive | outcome [3]: inactive | outcome [4]: inactive | outcome [5]: inactive | outcome [6]: inactive | outcome [7]: inactive | outcome [8]: inactive | outcome [9]: inactive | outcome [10]: inactive | outcome [11]: inactive | outcome [12]: inactive | outcome [13]: inactive | outcome [14]: inactive | outcome (CD40, CD40 (gene 958)): inactive | outcome [15]: inactive | outcome [16]: inactive | outcome [17]: inactive | outcome [18]: inactive | outcome [19]: inactive
